Our source for the composite z-score and z-score values is PubChem BioAssay.

Test [1] in a line: binders of probe aFSTL3 on microarray, primary screen, stem cell growth factor project, biochemical, small-molecule microarray, fluorescence 635/667 (AID 1064).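 Also: measures binding of the biotinylated anti-FSTL3 antibody to printed compounds.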 Particulars: higher = more signal.
A short description of test [2]: binders from COS7 lysate, DM2A8 probe, primary screen, torsin A project, cell lysate, small-molecule microarray, fluorescence 635/667 (AID 1065). The note with it: higher = more signal, COS7 lysate expressing mutant human TOR1A.
Test [3] can be described thus: binders of probe aFGF2 on microarray, primary screen, stem cell growth factor project, biochemical, small-molecule microarray, fluorescence 635/667 (AID 1067).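 Also: measures binding of biotinylated aFGF2 protein to printed compounds on slides; z-score merges feature fluorescence and signal-to-noise across triplicate slides.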 The note with it: higher = more signal.
Test [4] can be described thus: binders of probe aFGF10 on microarray, primary screen, stem cell growth factor project, biochemical, small-molecule microarray, fluorescence 635/667 (AID 1071).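 Also: score merges 667 nm spot intensity and signal to noise from triplicate slides.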 The note with it: higher = more signal.
The target in test [5] is Neurogenic locus notch homolog protein 2 (Homo sapiens) (UniProt Q04721). The test is described as follows: Notch2 binders on small-molecule microarrays, primary screen, biochemical, small-molecule microarray, 635 nm fluorescence, stem cell growth factors (AID 1073). The note with it: Notch2 binding, higher = more signal.
For test [6], the target named is Pro-neuregulin-1, membrane-bound isoform (Homo sapiens) (UniProt Q02297). In words: NRG1 binders on small-molecule microarrays, primary screen, psychiatric disease protein project, biochemical, small-molecule microarray, fluorescence 635/667 (AID 1075).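 Also: score combines 667 nm spot fluorescence with signal to noise.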 Particulars: NRG1 binding, 635 nm fluorescence, higher = more signal.
Test [7] concerns Neuregulin-1 EGF-like domain. In words: binders of neuregulin-1 EGF-like domain, primary screen, biochemical, small-molecule microarray, 635 nm fluorescence (AID 1081).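 Also: binding of the protein to compounds printed on small-molecule microarray slides.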 Particulars: small-molecule microarray binding, higher = more signal.
Test [8] is described as follows: FRG1 promoter luciferase signal modulators, primary screen, FRG1 inhibition for FSHD, cell-based, C2C12 myotubes, firefly/Renilla luciferase, luminescence (AID 1084). The note with it: higher = more signal, called active from +8 up or from −8 down.
Test [9] in a line: binders of probe aFST on microarray, primary screen, stem cell growth factor project, biochemical, small-molecule microarray, fluorescence 635/667 (AID 1086).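 Also: score merges 667 nm fluorescence with signal-to-noise of each printed compound spot.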 The note with it: higher = more signal.
The nature of test [10]: binders of probe aHhip on microarray, primary screen, stem cell growth factor project, biochemical, small-molecule microarray, fluorescence 635/667 (AID 1087).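 Also: score merges spot fluorescence at 667nm with spot signal to noise ratio.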 The note with it: higher = more signal.

The source made the active and inactive calls.

Chain of Pro-neuregulin-1, membrane-bound isoform (Homo sapiens) (Q02297 whole entry, looked up, the tested form may be a part, canonical isoform): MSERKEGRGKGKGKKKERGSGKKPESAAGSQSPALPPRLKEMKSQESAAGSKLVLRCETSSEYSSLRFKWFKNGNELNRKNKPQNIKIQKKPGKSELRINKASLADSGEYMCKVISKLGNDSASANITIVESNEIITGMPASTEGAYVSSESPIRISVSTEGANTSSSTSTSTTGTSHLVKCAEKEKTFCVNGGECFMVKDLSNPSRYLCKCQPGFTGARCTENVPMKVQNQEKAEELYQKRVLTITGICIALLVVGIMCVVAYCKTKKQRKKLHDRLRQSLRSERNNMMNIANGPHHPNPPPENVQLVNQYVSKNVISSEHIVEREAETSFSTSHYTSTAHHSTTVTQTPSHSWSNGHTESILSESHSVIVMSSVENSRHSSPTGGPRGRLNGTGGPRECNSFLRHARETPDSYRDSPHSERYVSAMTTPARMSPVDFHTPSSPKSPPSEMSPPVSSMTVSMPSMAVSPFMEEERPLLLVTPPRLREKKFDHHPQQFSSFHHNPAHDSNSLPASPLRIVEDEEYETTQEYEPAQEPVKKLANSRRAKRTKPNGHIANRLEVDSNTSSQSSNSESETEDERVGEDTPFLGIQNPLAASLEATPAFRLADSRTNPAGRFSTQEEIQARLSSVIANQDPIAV
Chain of Neurogenic locus notch homolog protein 2 (Homo sapiens) (Q04721 whole entry, looked up, canonical isoform): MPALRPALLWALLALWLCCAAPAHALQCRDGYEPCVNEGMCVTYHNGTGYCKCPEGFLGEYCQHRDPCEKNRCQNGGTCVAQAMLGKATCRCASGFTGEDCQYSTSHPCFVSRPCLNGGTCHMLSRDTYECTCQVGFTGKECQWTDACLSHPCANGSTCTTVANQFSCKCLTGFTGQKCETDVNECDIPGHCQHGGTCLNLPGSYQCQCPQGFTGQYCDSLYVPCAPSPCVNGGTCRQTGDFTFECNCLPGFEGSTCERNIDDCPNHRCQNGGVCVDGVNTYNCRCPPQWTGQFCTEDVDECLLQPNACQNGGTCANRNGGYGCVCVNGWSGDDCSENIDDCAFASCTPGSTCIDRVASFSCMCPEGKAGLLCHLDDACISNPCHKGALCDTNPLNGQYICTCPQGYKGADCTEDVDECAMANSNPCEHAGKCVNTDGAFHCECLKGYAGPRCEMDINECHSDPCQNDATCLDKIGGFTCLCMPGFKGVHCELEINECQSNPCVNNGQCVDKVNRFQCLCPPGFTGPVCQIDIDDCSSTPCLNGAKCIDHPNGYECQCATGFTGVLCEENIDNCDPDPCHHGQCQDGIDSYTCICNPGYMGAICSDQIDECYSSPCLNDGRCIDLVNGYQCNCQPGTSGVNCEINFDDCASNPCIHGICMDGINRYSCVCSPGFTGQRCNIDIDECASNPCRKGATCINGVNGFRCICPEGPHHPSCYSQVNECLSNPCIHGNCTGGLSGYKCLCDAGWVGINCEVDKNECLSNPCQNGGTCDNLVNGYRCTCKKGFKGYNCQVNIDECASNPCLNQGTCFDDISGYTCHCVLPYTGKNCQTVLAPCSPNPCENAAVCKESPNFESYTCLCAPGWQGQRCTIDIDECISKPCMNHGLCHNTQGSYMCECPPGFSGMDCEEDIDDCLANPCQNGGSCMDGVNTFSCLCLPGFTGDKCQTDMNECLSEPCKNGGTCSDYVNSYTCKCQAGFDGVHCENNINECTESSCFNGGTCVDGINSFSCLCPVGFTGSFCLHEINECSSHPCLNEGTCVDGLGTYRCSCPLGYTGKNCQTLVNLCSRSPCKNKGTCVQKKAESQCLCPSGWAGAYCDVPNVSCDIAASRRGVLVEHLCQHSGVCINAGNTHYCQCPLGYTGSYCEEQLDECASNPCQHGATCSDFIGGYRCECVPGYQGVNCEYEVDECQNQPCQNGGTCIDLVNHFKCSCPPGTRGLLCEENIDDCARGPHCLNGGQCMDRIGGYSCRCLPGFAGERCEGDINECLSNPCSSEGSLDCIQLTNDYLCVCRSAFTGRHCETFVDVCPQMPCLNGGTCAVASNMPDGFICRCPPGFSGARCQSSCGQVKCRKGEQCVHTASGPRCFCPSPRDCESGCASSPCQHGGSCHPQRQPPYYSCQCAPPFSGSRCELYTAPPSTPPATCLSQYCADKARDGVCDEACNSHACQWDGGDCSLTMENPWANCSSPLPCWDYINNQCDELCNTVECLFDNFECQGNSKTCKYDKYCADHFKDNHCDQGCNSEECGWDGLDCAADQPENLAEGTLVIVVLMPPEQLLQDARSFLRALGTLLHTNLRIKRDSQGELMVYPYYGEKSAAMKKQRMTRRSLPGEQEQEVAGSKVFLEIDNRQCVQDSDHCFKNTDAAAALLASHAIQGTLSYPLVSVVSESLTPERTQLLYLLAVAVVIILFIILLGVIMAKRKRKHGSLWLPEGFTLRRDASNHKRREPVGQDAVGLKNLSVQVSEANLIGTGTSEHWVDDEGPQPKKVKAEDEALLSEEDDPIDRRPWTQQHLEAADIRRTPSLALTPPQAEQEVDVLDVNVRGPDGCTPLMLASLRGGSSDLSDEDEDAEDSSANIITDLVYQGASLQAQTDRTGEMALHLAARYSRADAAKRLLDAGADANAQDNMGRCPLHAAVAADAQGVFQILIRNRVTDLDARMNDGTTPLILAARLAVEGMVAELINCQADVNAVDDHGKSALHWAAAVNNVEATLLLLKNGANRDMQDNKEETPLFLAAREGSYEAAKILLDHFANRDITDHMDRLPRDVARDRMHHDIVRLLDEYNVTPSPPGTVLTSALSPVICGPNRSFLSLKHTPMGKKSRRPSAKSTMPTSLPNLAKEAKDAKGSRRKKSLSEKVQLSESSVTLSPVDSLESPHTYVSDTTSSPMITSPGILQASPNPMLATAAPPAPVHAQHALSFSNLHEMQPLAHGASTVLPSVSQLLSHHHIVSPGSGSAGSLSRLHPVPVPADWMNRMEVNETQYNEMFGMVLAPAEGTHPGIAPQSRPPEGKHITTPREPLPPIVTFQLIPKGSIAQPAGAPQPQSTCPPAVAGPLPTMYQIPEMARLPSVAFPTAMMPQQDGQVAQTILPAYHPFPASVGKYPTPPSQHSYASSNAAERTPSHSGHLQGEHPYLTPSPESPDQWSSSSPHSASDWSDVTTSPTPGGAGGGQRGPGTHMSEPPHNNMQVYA

Consider `O=c1cccc(-c2ccc(C(F)(F)F)cc2)o1`, for which the composite z-score in test [1] was -0.0035; in [2] it was -0.814; in test [3], -0.045; in test [4] it was -0.173; in [5], -0.33; in test [6], -0.289. The composite z-score is -0.44 in [7], -0.126 in test [9] and -0.0994 in [10]. For the same compound, the z-score in test [8] is 3.27 (inactive).

Take `CCCC[C@@H]1C[C@H]1[C@@H](NC(=O)c1cccnc1)c1ccc(-c2ccccc2)cc1`: the composite z-score is 0.684 in [1]; -0.242 in test [2]; -0.124 in test [3]; -0.522 in [4]; -1.71 in [5]; -0.401 in test [6]. In addition, the composite z-score in test [7] is -0.655; in [9], -1.23; in [10], -0.0074. In addition, the z-score in [8] is -0.781 (inactive).

`CC(C)N1CC=CC23O[C@@H]4C=CCOC(=O)[C@@H]4[C@H]2C(=O)N(C(C)CO)[C@@H]3C1=O` (stereo not given in full): the composite z-score in [1] was 0.377; in [2] it was -1.2; in test [3], -0.071; in test [4], -0.536; in test [5] it was -1.11; in test [6] it was 2.17. In addition, the figures for the composite z-score in test [7], in [9] and in [10] were 0.9, -0.508 and -0.593, respectively. The z-score in [8] is 0.106 (inactive).

Turning to `COCCOC(=O)N1C(=O)[C@@]2(c3cc(C#Cc4ccc(OC)cc4)ccc31)[C@H](C(=O)N1CCN(c3ncccn3)CC1)[C@H]1C(=O)O[C@H](c3ccccc3)[C@H](c3ccccc3)N1[C@@H]2c1ccccc1OCCO`, the composite z-score in test [1] is -0.0234; in test [2], 0.0841; in test [3] it was -0.124; in test [4], 0.475; in test [5] it was 0.711; in test [6], 0.0925. Further, the results for the composite z-score in test [7], in test [9] and in [10] were 1.02, 0.0402 and -0.0994, respectively. Further, the z-score in test [8] is -0.425 (inactive).

As for `O=C1C2C=CC(C(O)c3cc(C(F)(F)F)cc(C(F)(F)F)c3)N(Nc3ccc([N+](=O)[O-])cc3)C2C(=O)N1c1ccccc1` (stereo not given), the composite z-score was -0.25 in test [1]; 0.466 in [2]; 0.0678 in test [3]; 0.94 in test [4]; 1.67 in [5]; 1.86 in test [6]. Moreover, the composite z-score was 1.17 in [7], 0.598 in [9] and -0.166 in test [10]. For the same compound, the z-score in test [8] is 0.0404 (inactive).

Regarding `Cc1c(NC(=O)/C(C#N)=C/C=C/c2ccc(N(C)C)cc2)c(=O)n(-c2ccccc2)n1C`, the composite z-score in [1] is -0.266; in test [2], 0.297; in test [3], 0.29; in test [4], 0.82; in test [5], 1.18; in [6], 1.49. Also, the composite z-score in test [7] is 1.17; in test [9], 0.512; in test [10] it was 0.409. The z-score in [8] was 3.7 (inactive).

As for `O=C1O[C@@H](c2ccccc2)[C@@H](c2ccccc2)N2[C@@H](c3ccc(O)cc3)[C@]3(C(=O)Nc4ccc(C#CC5=CCCCC5)cc43)[C@@H](C(=O)N3CCN(c4ncccn4)CC3)[C@H]12`, the composite z-score was -0.397 in [1]; 0.892 in test [2]; -0.0287 in test [3]; 0.323 in test [4]; 0.846 in test [5]; 0.901 in [6]. Besides, the composite z-score in test [7] came out at 1.2; in [9], 0.207; in [10] it was 0.0116. Also, in test [8], the z-score is 0.795 (inactive).

In the case of `COC1(C)CN(Cc2ccccc2Br)[C@H](/C=C/c2ccccc2)[C@H](Cc2ccccc2)O1` (stereo not given in full), the composite z-score in test [1] was -0.366; in test [2], 0.115; in test [3] it was -0.194; in test [4], -0.0452; in [5] it was -0.669; in [6] it was -0.435. The values for the composite z-score in test [7], in test [9] and in [10] were -0.426, -0.317 and 0.0373, respectively. Also, in [8], the z-score was -0.916 (inactive).

Turning to `COC(=O)[C@@]1(Cc2ccc(OC)cc2)[C@H]2c3cc(C(=O)N4CCCC4)n(CCc4cc5ccccc5[nH]4)c3C[C@H]2CN1C(=O)c1ccccc1`, the composite z-score in test [1] was 0.649; in test [2] it was 0.115; in test [3], 0.194; in test [4], 0.614; in [5] it was 1.36; in test [6], 1.9. The results for the composite z-score in test [7], in test [9] and in [10] were 1.1, 1.71 and 0.363, respectively. For the same compound, the z-score in test [8] is 0.562 (inactive).

Regarding `COCCOC(=O)N1C(=O)[C@@]2(c3cc(C#CC4(O)CCCCCC4)ccc31)[C@H](c1ccccc1OCCO)N1[C@H](c3ccccc3)[C@H](c3ccccc3)OC(=O)[C@H]1[C@@H]2C(N)=O`, the composite z-score is -0.452 in test [1]; 0.447 in test [2]; 0.0038 in [3]; 0.498 in test [4]; 1.35 in test [5]; 0.102 in test [6]. In addition, the composite z-score was 1.16 in [7], 0.489 in [9] and -0.0672 in test [10]. Besides, the z-score in test [8] is -1.17 (inactive).

As for `CCOC(=CC(=O)OC)CC(O)c1cccc(Cl)c1` (stereo not given), the composite z-score was 0.201 in test [1]; 0.071 in [2]; -0.0504 in [3]; -0.157 in test [4]; -0.124 in [5]; 1.43 in test [6]. Moreover, the composite z-score is 1.37 in test [7], -0.595 in [9] and -0.303 in test [10]. Moreover, the z-score in test [8] is -3.65 (inactive).

Consider `CC(C)CNC(=O)[C@@H]1c2ccccc2C(=O)N(Cc2cc(F)cc(C(F)(F)F)c2)[C@H]1c1ccc(CO)cc1`, for which the composite z-score is 0.366 in [1]; -0.23 in test [2]; 0.0079 in test [3]; 0.207 in test [4]; 0.561 in test [5]; 0.38 in test [6]. The composite z-score in [7] was 1.23; in test [9], 0.0604; in test [10], -0.0237. In addition, in test [8], the z-score was -1.78 (inactive).

For the compound `O=C1c2ccccc2[C@@]2(Cc3ccccc3N(C3CC3)C2=O)[C@H](c2ccc(CO)cc2)N1C1CCCCC1`, the composite z-score in test [1] was -0.0266; in test [2] it was -0.625; in test [3] it was -0.0325; in [4], -0.015; in [5] it was -0.119; in test [6], 0.123. In addition, the composite z-score in test [7] was -0.716; in test [9] it was -0.0416; in test [10], -0.0994. The z-score in [8] is 0.291 (inactive).

With `C=CCOC(=O)[C@@H]1[C@H]2C(=O)O[C@H](c3ccccc3)[C@H](c3ccccc3)N2[C@H](c2ccc(OCCOC(=O)[C@H]3C[C@H]4C(=O)N[C@@H](CCCC[N+](C)(C)C)C(=O)N4[C@H]3c3ccc(O)cc3)cc2)[C@@]12C(=O)Nc1ccc(I)cc12`, the composite z-score is -0.42 in test [1]; 1.1 in test [2]; -0.0569 in test [3]; 0.528 in [4]; 1.18 in test [5]; 1.31 in test [6]. Also, the composite z-score in test [7] was 1.37; in test [9], 0.208; in [10], -0.138. Also, the z-score in test [8] is 0.369 (inactive).

For the compound `Cc1ccc(S[C@]2(C(=O)NCC(C)C)CC(=O)N(Cc3ccccc3Cl)[C@@H]2c2ccc(CO)cc2I)cc1`, the composite z-score was 0.699 in test [1]; 1.65 in [2]; -0.0818 in test [3]; 0.452 in test [4]; -1.11 in test [5]; 1.54 in test [6]. Further, the values for the composite z-score in test [7], in test [9] and in test [10] were 1.36, -0.414 and -0.0645, respectively. In test [8], the z-score was -1.45 (inactive).

As to `O=C1O[C@H](c2ccccc2)[C@H](c2ccccc2)N2[C@H]1[C@@H](C(=O)O)[C@]1(C(=O)Nc3ccccc31)[C@H]2c1ccc(O)cc1`, the composite z-score was 1.17 in test [1]; -0.122 in test [2]; -0.113 in [3]; 0.338 in [4]; -0.844 in [5]; 1.85 in test [6]. Besides, the figures for the composite z-score in test [7], in [9] and in test [10] were 0.771, -0.388 and -0.24, respectively. Also, the z-score in test [8] is 1.28 (inactive).
